Laboratory results published in PubChem BioAssay (NCATS).
Inconclusive results are not listed. Activity calls are given as the source filed them. Calls follow the shape of the dose curve; as a rule, active = well fitted cell-killing curve with a large enough effect; inconclusive = small, poorly fitted or top-dose-only effect; inactive = flat fitted curve, though single readings scatter.
% is scaled to controls: 0 for no effect and ±100 for the full control effect.

Test: Vero cells viability qHTS for Zika virus inhibitors (AID 1347167)
Details: cytotoxicity counter-screen (Zika); series mostly up to 45.9 µM; activity change, negative = cytotoxicity: at the top concentration
Excerpt: Avindra Nath, Ph.D., National Institute of Neurological Disorders and Stroke (NINDS), Bethesda, MD
Radhakrishnan Padmanabhan, Ph.D., Georgetown University (GU), Washington D.C.
Zika Virus causes congenital defects, including microcephaly and is associated with Guillain-Barre syndrome, eningoencephalitis and myelitis in infected adult. […] Using a target-based approach, we hope to establish a screening paradigm to uncover novel, cell-active NS2B-NS3 protease (Zika Virus) specific inhibitors from NCATS' collection of small molecules using qHTS.
Four assay panel was created to identify potential Zika Virus inhibitors. Namely, (1) GU unlinked NS2B-NS3 AMC tagged protease qHTS, (2) GU unlinked NS2B-NS3 Rhodamine tagged protease qHTS, (3) NINDS linked NS2B-NS3 AMC tagged protease qHTS, (4) NINDS linked NS2B-NS3 Rhodamine tagged protease qHTS. Identified inhibitors were screened against the Vero and HepG2 cell viability assays using CellTiter Glo to exclude cytotoxic compounds.
Early Translation Branch (ETB)
National Center for Advancing Translational Sciences (NCATS), Rockville, MD
National Institute of Health (NIH), Bethesda, Maryland
Vero and HepG2 Cell Viability Assay:
Vero and HepG2 cell cytotoxicity were determined using a luminescent readout with CellTiter Glo reagent (Promega, Madison, WI), which is based on measuring the ATP content within cells. Briefly, 4 microL of Vero or HepG2 cells at 2.5 x 10^5 cells/mL in DMEM containing 4% FBS were dispensed into 1536-well solid bottom tissue treated white plate using a Multidrop Combi dispenser (Thermo Scientific). Plates were incubated at 37 degrees C, 95% humidity, and 5% CO2 overnight to allow for cell attachment. Compounds were dissolved in DMSO at different concentrations and transferred via pintool (Wako Automation), for a final concentration of 0.029 µM - 57 microM. Plates were again incubated for 24 to 48 hours, followed by a 2 microL addition of CellTiter Glo. Finally, plates were incubated for 30 minutes at 37 degrees C and 5% CO2 before being read on a ViewLux (Perkin Elmer) for luminescence.
In the case of `O=C1Nc2ccc(I)cc2C1=Cc1cc(Br)c(O)c(Br)c1`, the “activity change, negative = cytotoxicity” value is reported as 0.762% (inactive).
For `O=C(Nc1ccccc1)Nc1ccc(-c2ccc(C(=O)[C@H]3CCC[C@H]3C(=O)O)cc2)cc1`, the “activity change, negative = cytotoxicity” value was -2.09% (inactive).
For `C[C@H]1COC2=C1C(=O)C(=O)c1c2ccc2c1CCCC2(C)C`, the “activity change, negative = cytotoxicity” value was -0.998% (inactive).
With `N#CC1(c2cccc(C(=O)Nc3cc(Oc4ccc5nc(NC(=O)C6CC6)sc5n4)ccc3F)c2Cl)CC1` the “activity change, negative = cytotoxicity” value was -0.128% (inactive).
In the case of `CC[C@H](C)n1cc(C)c2c(C(=O)NCc3c(C)cc(C)[nH]c3=O)cc(-c3ccc(N4CCNCC4)nc3)cc21`, the “activity change, negative = cytotoxicity” value is reported as -1.71% (inactive).
With `O=S(=O)(O)c1ccc2cc(N=Nc3cc(S(=O)(=O)O)c4cccnc4c3O)ccc2c1` the “activity change, negative = cytotoxicity” value was -6.48% (inactive).
With `COc1cc(Cl)cn2c(-c3cccc(NC4CNC4)n3)cnc12` the “activity change, negative = cytotoxicity” value was -1.37% (inactive).
In the case of `Fc1ccc(C(c2ccc(F)cc2)N2CCN(CC=Cc3ccccc3)CC2)cc1`, the “activity change, negative = cytotoxicity” value is reported as -9.86% (inactive).
For `CCCCOCCOc1nc(-c2ccc(C(=O)O)c(F)c2)sc1C`, the “activity change, negative = cytotoxicity” value was -2.69% (inactive).
In the case of `CCOC(=O)[C@H](CCc1ccccc1)N[C@@H](C)C(=O)N1CCCC1C(=O)O` (stereo partly drawn), the “activity change, negative = cytotoxicity” value is reported as -1.82% (inactive).
With `c1cc(OCCN2CCCCC2)cc(-c2n[nH]c3ccc(-c4ncn[nH]4)cc23)c1` the “activity change, negative = cytotoxicity” value was -0.731% (inactive).
For `COc1cc(Nc2nc3ccccc3nc2NS(=O)(=O)c2ccc(NC(=O)c3ccc(C)c(OC)c3)cc2)cc(OC)c1`, the “activity change, negative = cytotoxicity” value was -0.694% (inactive).
For `O=C(Nc1cccc2c(=O)cc(-c3nn[nH]n3)oc12)c1ccc(OCCCCc2ccccc2)cc1`, the “activity change, negative = cytotoxicity” value was -0.981% (inactive).
For `N#CC(c1ccc(Cl)cc1)c1c(Cl)cc(-n2ncc(=O)[nH]c2=O)cc1Cl` (stereo not drawn), the “activity change, negative = cytotoxicity” value was -12.4% (inactive).
With `Cc1nc(C(=O)NCC(=O)O)c(O)c2ccc(Oc3ccccc3)cc12` the “activity change, negative = cytotoxicity” value was -2.71% (inactive).
For `CCCCC[C@H](O)C=C[C@H]1[C@H](O)CC(=O)[C@H]1CCCCCCC(=O)O`, the “activity change, negative = cytotoxicity” value was -1.41% (inactive).
For `COc1ccc(-c2ccc3ncc4c(c3c2)n(-c2ccc(N3CCNCC3)c(C(F)(F)F)c2)c(=O)n4C)cn1`, the activity change, negative = cytotoxicity was -1.62% [at 4.93 µM] (inactive).
With `OC(c1cc(C(F)(F)F)nc2c(C(F)(F)F)cccc12)C1CCCCN1` (stereo not drawn) the “activity change, negative = cytotoxicity” value was -7.07% (inactive).
